D3 antag: blocks the human D3 dopamine receptor | P35462 | 360,000 compounds, 2.5% hits | D3R cells, DiscoveRx beta-arrestin luminescence, antagonist mode; hits give low values | max response, negative = inhibition, %; in the data active = max response below about -50%; inconclusive = no clear call, values can overlap the other calls; note: % is set by controls: 0 for no effect and ±100 for the full control effect
Target sequence (P35462 whole entry, looked up): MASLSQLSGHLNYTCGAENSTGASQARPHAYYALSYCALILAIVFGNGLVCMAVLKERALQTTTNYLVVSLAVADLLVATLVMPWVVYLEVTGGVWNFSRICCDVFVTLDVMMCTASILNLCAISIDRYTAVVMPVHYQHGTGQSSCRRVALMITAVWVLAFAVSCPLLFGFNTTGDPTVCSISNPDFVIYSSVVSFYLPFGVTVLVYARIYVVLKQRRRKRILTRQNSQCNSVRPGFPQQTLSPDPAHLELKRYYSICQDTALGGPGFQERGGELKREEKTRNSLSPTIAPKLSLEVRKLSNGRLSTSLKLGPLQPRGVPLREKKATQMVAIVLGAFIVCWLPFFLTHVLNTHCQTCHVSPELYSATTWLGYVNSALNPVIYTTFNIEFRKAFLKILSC
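Cells plated overnight at 1500 cells/well, then exposed to library compounds with dopamine controls for 90 minutes at 37 degrees C. DiscoveRx reagent added for 30–60 minutes at room temperature; luminescence read, quantitative HTS format.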
D1 antagonist: antagonists of human D1 dopamine receptor. AID 504652. 360,000 compounds, 3.2% hits. activity change, negative = inhibition, % at 10 µM. HEK293 TREx D1 cells, calcium flux, dopamine EC80; hits give low values; in the data active = activity change below about -30%; note: % is set by controls: 0 for no effect and ±100 for the full control effect
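HEK293 T-REx cells expressing inducible, force-coupled D1 receptor; no-wash Ca dye, 30–90 min RT. Cmpd → 180 s read at 1 Hz → EC80 DA → 180 s read.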
D1 ag: activates the human D1 dopamine receptor | 360,000 compounds, 1% hits | HEK293 T-REx D1 cells, calcium flux, agonist mode | activation, % at 2 µM | P21728 | AID 504660; in the data active = activation above about 30%; note: 0% is about no effect
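Agonism was scored from calcium flux recorded over 180 s (1 read/s) after pintool compound addition, following a 10-cycle baseline. Cells were inducible force-coupled HEK293 TREx D1, plated overnight at 30 C and loaded with no-wash calcium dye.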
DRD3 agonist: activates the human D3 dopamine receptor; P35462; max activation, %; AID 652048; D3R DiscoveRx beta-arrestin cells, luminescence, 90 min; 410,000 compounds, 0.58% hits; in the data active = max activation above about 30%; note: 0% is about no effect
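Cells at 1500/well, incubated overnight, then treated with pinned compounds (dopamine as control) for 90 min at 37 degrees C. DiscoveRx reagent added for 30 - 60 minutes at room temperature; luminescence read.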
D1 PAM: enhances dopamine response at the human D1 receptor; potentiation, % at 10 µM; AID 504651; HEK293 TREx D1 cells, calcium flux, dopamine EC20 potentiation; 360,000 compounds, 0.036% hits; P21728; in the data active = potentiation above about 30%; note: 0% is about no effect
Starred values were filed as active, the others as inactive; u = inconclusive; x = no result shown. Rows were chosen to be rich in hits. Some 6% of all compounds tested hit in one or more screens of this group.

SMILES | D3 antag | D1 antagonist | D1 ag | DRD3 agonist | D1 PAM
Cc1ccc(SC2=C(Sc3ccc(C)cc3)C(=O)c3ccccc3C2=O)cc1 | -114* | 49 | 2 | -18 | 6
CC(C)=CCC[C@H](C)CC1Cc2[nH]c(=S)[nH]c(=O)c2C(c2ccc(F)cc2)O1 (stereo partly specified) | 11 | x | x | 7 | x
O=C(NNC(=S)NC1CCCCC1)c1sc2ccccc2c1Cl | -64* | 2 | 3 | -10 | -10
COc1ccc(CCNC(=O)CN2C(=O)COc3ccc(S(=O)(=O)N4CCOCC4)cc32)cc1OC | 5 | -52* | 2 | -9 | -2
C#CCOCCOCCOCCNc1nc(N2CCN(C(=O)CCCCCCCCCCNC(=O)[C@H](CCCCN)n3cc(C[C@@H](C)CC)nn3)CC2)nc(N2CCN(C(=O)CCCCCCCCCCNC(=O)[C@H](CCCCN)n3cc(C[C@@H](C)CC)nn3)CC2)n1 | -51* | x | x | -18 | x
CCCOc1ccc(CNC(=O)C(C)n2nc(C)n3c(cc4occc43)c2=O)cc1 (stereo unspecified) | x | 10 | 0 | 4 | 2
CC(C)[C@@H](C)/C=C/[C@@H](C)[C@H]1CC[C@H]2/C(=C/C=C3\C[C@@H](O)CC[C@@H]3C)CCC[C@]12C | x | x | x | -8 | x
CCOC(=O)N1CCc2c(sc3c2c(=O)n(CCc2ccccc2)c(=O)n3CC(=O)Nc2ccc(C)cc2)C1 | x | -2 | 1 | 0 | -2
COc1ccccc1C(=O)NCCC(=O)NCCc1ccccc1 | 14 | -77* | 2 | 0 | -16
CC(C)c1ccccc1NC(=O)Nc1nnc([C@H]2C[C@H](O)[C@@H](CO)O2)s1 | -15 | x | x | -3 | x
Cc1ccc(-c2nc(C)c(CCNS(=O)(=O)c3ccc(F)c(C(F)(F)F)c3)s2)cc1 | x | 27 | 1 | 0 | -3
Cc1cc(C)cc(Nc2nc3c(S(=O)(=O)c4cccc(Cl)c4)nnn3c3ccsc23)c1 | x | 4 | 1 | 54* | -6
O=C(O)CCCN1C(=O)/C(=C\c2ccccc2OCc2ccccc2)SC1=S | 29 | -7 | 4 | 0 | -5
O=c1c(N2CCc3ccccc3C2)csc2ccc(Br)cc12 | x | 11 | 6 | -10 | 2
CC(C)c1ccc(S(=O)(=O)N2CCN(C(=O)c3cccc(F)c3)CC2)cc1 | 0 | -68* | 0 | 6 | -2
O=C(NCC(F)(F)F)[C@H]1O[C@@H](n2ccc(=O)[nH]c2=O)[C@H](O)[C@@H]1O | 0 | x | x | 1 | x
COc1ccc(/C=N/NC(N)=S)cc1 | -4 | 0 | 1 | 5 | -2
CC1CCN(S(=O)(=O)c2ccc(Oc3ccc([N+](=O)[O-])cc3)cc2)CC1 | -81* | -25 | 2 | -19 | -4
Cc1ccc(N=Nc2ccc(O)c3ncccc23)cc1 | -118* | 7 | 16 | -13 | -4
CCc1ccc(C(=O)c2cn(CC(=O)Nc3ccc(C)c(C)c3)c3ccccc3c2=O)cc1 | x | 21 | -1 | 10 | 2
CC(=O)c1ccc(NC(=O)CSc2nnc3c(n2)[nH]c2ccccc23)cc1 | x | -37* | 3 | -7 | -9
Oc1[nH]c2ccccc2c1N=Nc1ccccc1 | -1 | 58 | 11 | 5 | 5
CC1CCN(CCNC(=O)c2ccc3c(=O)n(Cc4ccc(Cl)cc4)c(=S)[nH]c3c2)CC1 | -14 | -51* | 88* | -4 | 1
Cc1c(C#N)c(N)nc2c3c(sc12)NC(=O)CC3c1ccc(F)cc1 (stereo unspecified) | 50 | -31* | 1 | 3 | -7
O=C(CSc1nc2ccccc2s1)c1cc2ccccc2o1 | -24 | -8 | 15 | -9 | -4
SMILES | D3 antag | D1 antagonist | D1 ag | DRD3 agonist | D1 PAM
COc1ccc(NC(=O)Cn2nnc(C(=O)NCCc3ccccc3)c2N)cc1 | -29 | -24 | 2 | -1 | -8
O=C(CN1CCN(S(=O)(=O)c2ccccc2)CC1)Nc1ccc2c(c1)CCC2 | -53* | -13 | 16 | -25 | -4
O=C(NCCCN1CCN(c2cccc(Cl)c2)CC1)c1nc(-c2ccncc2)no1 | -64* | -13 | -1 | 3 | -9
COc1ccc(OC)c(NC(=O)c2ccc3c(SCC(=O)O)c4c(nc3c2)CCCC4)c1 | x | -5 | 0 | 6 | 0
CCOC(=O)c1c(C)n(C)c2ccc(OCC(O)CN(CC)CC)cc12 (stereo unspecified) | -54* | 10 | 0 | -9 | x
CCN(C(=O)CSc1nc2ccccc2nc1Cc1ccccc1OC)c1ccccc1 | x | -45* | 3 | -13 | 0
CCCOc1ccc(CNC(=O)C(NS(=O)(=O)c2cccs2)C(C)C)cc1 (stereo unspecified) | x | 11 | 0 | 4 | 0
COc1cccc(/C=C/C(=O)c2ccc(NS(=O)(=O)c3ccc(C)cc3)cc2)c1 | -54* | -60* | 3 | -9 | -4
COCCNc1ncnc2c1ncn2[C@H]1CN(Cc2ccccc2)C[C@@H](CO)O1 | 0 | x | x | 3 | x
Cc1ccnc2nc(C(=O)NC3CCCc4ccccc43)nn12 (stereo unspecified) | -15 | -52* | 3 | -4 | -1
COc1ccc(-c2oc3ncn4nc(-c5ccccc5Cl)nc4c3c2-c2ccc(OC)cc2)cc1 | x | -4 | 0 | 7 | -3
Cc1ccc(C(C)n2cc(C(=O)NCc3ccccn3)nn2)cc1 (stereo unspecified) | -4 | 15 | 33* | 3 | -6
CCCCCCSc1ccc([C@H]2N[C@@](Cc3ccccc3)(C(=O)OC)[C@H]3C(=O)N(CC)C(=O)[C@@H]23)cc1 | 3 | -3 | 13 | 1 | -2
O=C(COc1ccc(F)cc1)NNC(=O)c1cc2ccccc2oc1=O | 28 | -30* | 1 | 2 | -9
Cc1nc(C)c(C(=O)NCc2ccc(Cl)cc2)o1 | u | -61* | 4 | -13 | -1
CCOC(=O)N1CCN(C(=O)CSCC(=O)Nc2nc(-c3ccc(-c4ccccc4)cc3)cs2)CC1 | 137 | 0 | 15 | 56* | -6
Cc1cc(NC(=O)c2c(-c3c(Cl)cccc3Cl)noc2C)n(C)n1 | 6 | -50* | 3 | 9 | -11
Cc1ccc(C[C@@H](NS(=O)(=O)c2ccc(C(=O)O)cc2)C(=O)O)cc1 | x | 1 | 3 | x | -3
COc1cc(NC(=O)CCc2c(C)nc3c(-c4ccc(F)cc4)c(C)nn3c2C)cc(OC)c1OC | x | -41* | 0 | -13 | -8
COC(=O)C1CCCN1C(=O)C1CCCN1C(=O)CNC(=O)OCc1ccccc1 (stereo unspecified) | -54* | -10 | 3 | 2 | -11
CCc1nc2ccc(C(=O)Nc3cc(-c4ccccc4)ccc3OC)cn2c1N(CCN(C)C)CC1CC1 | -69* | x | x | -19 | x
CCOC(=O)N=S(N)(=O)c1ccccc1 (stereo unspecified) | 16 | -1 | 1 | 32* | -3
CN1CCC(CN2c3ccccc3Sc3ccccc32)C1 (stereo unspecified) | x | x | x | -22 | x
CCOc1ccc(C(=O)Nc2c(C(=O)c3ccccc3)oc3ccccc23)cc1 | x | 7 | 143* | 2 | 4
Cc1nn(C)c(C(=O)NC(=S)Nc2ccccc2O)c1Cl | u | -41* | 2 | -12 | -8
CC(C)NC(=O)c1ccc2c(=O)n(C3CCCC3)c(=S)[nH]c2c1 | 9 | -2 | 2 | -6 | -2
CC(C)C[C@H]1CN([C@@H](Cc2ccccc2)CN2CCC[C@H]2CN2C(=O)C(=O)NC[C@@H]2Cc2ccc(O)cc2)C(=O)C(=O)N1CC1CCCCC1 | 12 | x | x | 2 | x
Cn1c(=O)n(CCc2ccccc2)c(=O)c2c1nc1n2CCN1c1ccc(Cl)cc1 | x | 1 | 1 | 6 | 2
O=C(NCc1ccc(F)cc1)c1cccc2c1C(=O)c1ccc(N3CCC(N4CCCCC4)CC3)cc1S2(=O)=O | 3 | x | x | 0 | x
Cc1ccc(-c2oc3ccccc3c(=O)c2O)cc1 | 2 | -26 | 30* | 6 | -5

Assay outcomes (PubChem)
